Efflux pump inh = inhibitors of Candida efflux pumps in yeast, primary screen, S. cerevisiae, Nile Red, multiplex | S. cerevisiae Candida pump triplex | inhibition, % at 10 µM | 330,000 compounds, 0.44% hits;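 active = plate passing quality check with inhibition over a set limit, or well fluorescence over plate mean plus 4 SD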;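 also: Nile Red retained in pooled yeast measured as flow cytometry median fluorescence; 0% = buffer negative control and 100% = Enniatin B positive control; higher means more Nile Red kept so more efflux inhibition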
PvdQ inh = P. aeruginosa PvdQ acylase inhibitors, primary screen, biochemical, fluorescence, plate reader and imaging, single point; inhibition, % at 10 µM; purified PvdQ acylase; 340,000 compounds, 0.063% hits; PvdQ acylase [Pseudomonas aeruginosa LESB58]; in the data active = inhibition above about 30%, passing the limit was not always enough;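 also: 0% = vehicle neutral wells and 100% = reference inhibitor wells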
ERp5 inh = inhibitors of ERp5-driven insulin aggregation, primary screen, biochemical, turbidity, absorbance 650 nm, single point; 350,000 compounds, 0.05% hits; 90 min; inhibition, % at 9.99 µM; Protein disulfide-isomerase A6 (Homo sapiens), Q15084;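 active = mean replicate inhibition above about 25%, with every replicate also reaching it, limit read from the data, passing the limit was not always enough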
PDI turbidity = inhibitors of human PDI, primary screen, biochemical, turbidity, single point, plate reader. AID 588391, 2011. Protein disulfide-isomerase (Homo sapiens), P07237. PDI insulin aggregation turbidity, A650, 90 min. 350,000 compounds, 0.052% hits. inhibition, % at 10 µM;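 active = mean inhibition across replicates of 30% or more, whatever share of single replicates reach that level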
Target sequence (P07237 whole entry, looked up): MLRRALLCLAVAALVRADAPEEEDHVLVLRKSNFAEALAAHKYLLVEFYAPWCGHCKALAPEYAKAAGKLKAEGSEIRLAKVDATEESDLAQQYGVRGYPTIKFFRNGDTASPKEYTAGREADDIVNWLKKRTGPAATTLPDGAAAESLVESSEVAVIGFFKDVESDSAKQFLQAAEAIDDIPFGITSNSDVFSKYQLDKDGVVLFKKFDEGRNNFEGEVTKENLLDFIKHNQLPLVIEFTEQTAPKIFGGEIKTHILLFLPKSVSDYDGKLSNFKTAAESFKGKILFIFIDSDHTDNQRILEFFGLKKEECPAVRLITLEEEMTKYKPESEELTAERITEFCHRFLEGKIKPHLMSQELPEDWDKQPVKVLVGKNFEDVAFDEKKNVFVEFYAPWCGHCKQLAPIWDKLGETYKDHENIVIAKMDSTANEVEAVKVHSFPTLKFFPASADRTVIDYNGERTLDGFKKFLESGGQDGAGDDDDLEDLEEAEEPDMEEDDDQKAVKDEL
Rtt109 Vps75 = inhibitors of C. albicans Rtt109/Vps75 HAT, primary screen, biochemical, ThioGlo CoA-SH fluorescence, plate reader; Histone acetyltransferase RTT109 (Candida albicans (strain SC5314 / ATCC MYA-2876)), …; purified Rtt109/Vps75, 4 h; inhibition, % at 34.9 µM; 330,000 compounds, 0.16% hits;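 active = inhibition of at least 50% in every replicate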
Cmpd fluor yeast = compound fluorescence in yeast efflux pump counter-screen; shares compounds with Efflux pump inh; S. cerevisiae AD/pABC3, flow cytometry; fluorescence ratio to DMSO, % at 10 µM; 1,700 compounds, 4% hits; AID 588517;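 active = fluorescence ratio to DMSO above its plate's cutoff, the plate mean ratio plus 5 SD, cut at about 210% in these data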;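 also: unstained yeast with no Nile Red so the signal is compound autofluorescence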
Mdr1 pump inh = inhibitors of Candida albicans Mdr1 efflux, confirmation, flow cytometry, singleplex, Cherry Pick1 set; inhibition, % at 10 µM; 1,700 compounds, 1% hits; shares compounds with Efflux pump inh; S. cerevisiae AD/CaMDR1, Nile Red efflux; AID 588518, 2011; in the data active = inhibition above about 26%;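 also: 0% = DMSO vehicle and 100% = reference inhibitor; higher means more Nile Red retained so more efflux inhibition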
CaCdr2 efflux inh = inhibitors of Candida albicans Cdr2 efflux pump, confirmation, S. cerevisiae AD/CaCDR2, flow cytometry, cherry pick 1, singleplex; shares compounds with Efflux pump inh; Nile Red retention; Nile Red retention ratio vs DMSO, % at 10 µM; 1,700 compounds, 4% hits; AID 588520, 2011; in the data active = Nile Red retention ratio vs DMSO above about 190%;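 also: higher ratio means more blocking of Cdr2 efflux of the dye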
Cdr1 pump inh = inhibitors of Candida albicans Cdr1 efflux pump, confirmation, S. cerevisiae AD/CaCDR1, flow cytometry, cherry pick 1, singleplex | shares compounds with Efflux pump inh | Nile Red efflux | inhibition, % at 10 µM | 1,700 compounds, 1% hits;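 active = inhibition above the screen-wide mean plus twice its standard deviation, cut at about 32% in these data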
Active calls of the source: *. Hits are enriched below; roughly 0.54% of the tested compounds scored in any of these assays.

C/C(=C\c1ccccc1)CN1CCN(c2cccc(Cl)c2)CC1 was read as Efflux pump inh 0, PvdQ inh 2 and PDI turbidity 2.
Nc1c(Cl)cc(C2=NCCn3nc4ccccc4c32)cc1Cl was read as Efflux pump inh 0.6*, PvdQ inh 15, ERp5 inh -3, PDI turbidity -4, Rtt109 Vps75 3, Cmpd fluor yeast 87, Mdr1 pump inh 1, CaCdr2 efflux inh 94 and Cdr1 pump inh 1.
CCC(=O)N1CCC2(CC1)CN(C(=O)c1cnccn1)[C@@H](CO)c1c2c2ccc(OC)cc2n1C was read as ERp5 inh -3.
`Cc1occc1C(=O)NCc1cccc(CNC(=O)c2ccoc2C)c1` gave Efflux pump inh 0.3*, PvdQ inh -1, PDI turbidity 8, Rtt109 Vps75 -4, Cmpd fluor yeast 100, Mdr1 pump inh 0, CaCdr2 efflux inh 112 and Cdr1 pump inh 0.
CSc1nc2ccc(S(=O)(=O)N3CCCC3)cc2s1 was read as Efflux pump inh 1, PvdQ inh -7, PDI turbidity -6 and Rtt109 Vps75 2.
Screening C[C@H]1CN([C@@H](C)CO)C(=O)c2cccc(NC(=O)Nc3ccc(C(F)(F)F)cc3)c2O[C@@H]1CN(C)C(=O)Nc1ccc(F)cc1 returned Efflux pump inh 0, PvdQ inh -10, ERp5 inh 0, PDI turbidity -6, Rtt109 Vps75 -12, Cmpd fluor yeast 110, Mdr1 pump inh 0, CaCdr2 efflux inh 97 and Cdr1 pump inh 0.
Screening O=C(Nc1cccc(F)c1)N1CC(=O)N2[C@H](C1)[C@H](c1ccc(-c3ccccc3)cc1)[C@@H]2CO returned ERp5 inh 13.
For O=C(N/N=C/c1cccc(F)c1)c1c(O)c2c([nH]c1=O)CCCC2 the results were Efflux pump inh 8.9*, PvdQ inh 2, PDI turbidity -5, Rtt109 Vps75 -13, Cmpd fluor yeast 84, Mdr1 pump inh 0, CaCdr2 efflux inh 100 and Cdr1 pump inh 0.
`O=C(c1ccoc1)N1CCC2(CC1)Oc1ccc(F)cc1C(=O)C21CC(c2ccccc2)=NO1` (stereo not given) gave Efflux pump inh 67*, PvdQ inh 1, ERp5 inh -1, PDI turbidity 4, Rtt109 Vps75 23, Cmpd fluor yeast 92, Mdr1 pump inh 95*, CaCdr2 efflux inh 116 and Cdr1 pump inh 43*.
Screening Cc1cc(Cl)ccc1Oc1ncc(CN2CCN(c3ccccc3)CC2)s1 returned Efflux pump inh 0.5*, PvdQ inh -8, PDI turbidity 6, Rtt109 Vps75 0, Cmpd fluor yeast 92, Mdr1 pump inh 0, CaCdr2 efflux inh 92 and Cdr1 pump inh 0.
CSc1nsc(SC)c1C(=O)Nc1ccc(C(C)(C)C)cc1 was read as Efflux pump inh 0, PvdQ inh -2, ERp5 inh 2, PDI turbidity -9 and Rtt109 Vps75 1.
Screening COc1ccc(S(=O)(=O)N2CCOC2CNC(=O)C(=O)NCc2ccc(F)cc2)cc1OC (stereo not given) returned Efflux pump inh 0, PvdQ inh -16, ERp5 inh 2, PDI turbidity 2, Rtt109 Vps75 -2, Cmpd fluor yeast 108, Mdr1 pump inh 0, CaCdr2 efflux inh 93 and Cdr1 pump inh 0.
C=CCn1cc(/C=C/c2cc[n+](C)cc2)c2ccccc21 was read as Efflux pump inh 1, PvdQ inh 11, ERp5 inh 1, PDI turbidity -1, Rtt109 Vps75 6, Cmpd fluor yeast 289*, Mdr1 pump inh 0, CaCdr2 efflux inh 114 and Cdr1 pump inh 0.
For C[C@@H]1CCCCO[C@H](CN(C)S(=O)(=O)c2ccccc2)[C@H](C)CN([C@H](C)CO)C(=O)c2cc(NC(=O)Nc3ccccc3)ccc2O1 the results were ERp5 inh 1.
O=C(CN1CCN(C(=O)N2CCOCC2)CC1)Nc1ccc(Br)cc1 was read as Efflux pump inh 17*, PvdQ inh 4, PDI turbidity 15, Rtt109 Vps75 -7, Cmpd fluor yeast 98, Mdr1 pump inh 0, CaCdr2 efflux inh 103 and Cdr1 pump inh 0.
`CCCN(C)C[C@@H]1Oc2cc(C#CC3CCCC3)ccc2S(=O)(=O)N([C@@H](C)CO)C[C@@H]1C` gave ERp5 inh -9.
`Cc1nn(Cc2cccc(C(=O)NC34CC5CC(CC(C5)C3)C4)c2)c(C)c1Br` gave Efflux pump inh 0.3*, PvdQ inh -1, PDI turbidity -2, Cmpd fluor yeast 108, Mdr1 pump inh 0, CaCdr2 efflux inh 102 and Cdr1 pump inh 0.
Screening CCC1Nc2ncnc(N3CCN(c4ccccc4)CC3)c2N(Cc2ccccc2)C1=O (stereo not given) returned Efflux pump inh 0, PvdQ inh 7, ERp5 inh 0, PDI turbidity 15, Rtt109 Vps75 10, Cmpd fluor yeast 107, Mdr1 pump inh 0, CaCdr2 efflux inh 120 and Cdr1 pump inh 0.
CCOc1ccc(C(=O)Nc2cccc(-c3nc4cccnc4o3)c2)cc1Cl was read as Efflux pump inh 1.0*, PvdQ inh 2, PDI turbidity -2, Rtt109 Vps75 6, Cmpd fluor yeast 113, Mdr1 pump inh 0, CaCdr2 efflux inh 114 and Cdr1 pump inh 0.
Cc1[nH]c2ccccc2c1/C=C/c1cc[n+](C)cc1 was read as PvdQ inh 3, PDI turbidity inconclusive and Rtt109 Vps75 29.
`CCOC(=O)c1sc2nc3c(SCC(=O)O)cc(C(=O)c4ccccc4O)cn3c(=O)c2c1C` gave Efflux pump inh 1.5*, PvdQ inh 3, ERp5 inh 2, PDI turbidity -10, Rtt109 Vps75 4, Cmpd fluor yeast 100, Mdr1 pump inh 0, CaCdr2 efflux inh 101 and Cdr1 pump inh 0.
O=C(C[C@@H]1C[C@@H]2c3cc(NC(=O)Nc4ccc(C(F)(F)F)cc4)ccc3O[C@@H]2[C@H](CO)O1)NCCc1ccccc1 was read as ERp5 inh 6.
C(=N\Nc1nc2ccccc2[nH]1)/c1ccccn1 was read as PvdQ inh -6, ERp5 inh 1, PDI turbidity -52 and Rtt109 Vps75 -8.

Screening data as filed in PubChem.
